# Records with an inconclusive call do not appear. Calls of active or inactive are those of the source. Unless noted, the limit is not given here; nearly all actives have AC50 up to about 30 µM.
# Legend:
# [1] = growth inhibition of DIPG glioma cells, dose response, cell-based, SU-DIPG-XIII, MIPE4.0, CellTiter-Glo, qHTS (AID 1347061; cut-off not given, nearly all actives have AC50 up to about 37 µM;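 also: cells exposed to compound for 48 hours before readout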); conditions: SU-DIPG-XIII viability, CellTiter-Glo ATP luminescence
# [2] = growth inhibition of DIPG glioma cells, dose response, cell-based, JHH-DIPG-1, MIPE4.0, CellTiter-Glo, qHTS (AID 1347062; cut-off not given, nearly all actives have AC50 up to about 27 µM;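 as to AC50: cells exposed to compound for two days before readout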); conditions: JHH-DIPG-1 viability, CellTiter-Glo ATP luminescence
# [3] = growth inhibition of DIPG glioma cells, dose response, cell-based, SU-DIPG-IV, MIPE4.0, CellTiter-Glo, qHTS (AID 1347063); conditions: SU-DIPG-IV viability, CellTiter-Glo ATP luminescence;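 also: compound exposure lasted 48 hours before the viability readout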
# [4] = SU-DIPG-VI glioma cell viability, MIPE4.0 library, CellTiter-Glo luminescence, qHTS (AID 1347066); conditions: CellTiter-Glo ATP luminescence;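 also: cells exposed to compound for 48 hours before readout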
# [5] = viability loss in pontine glioma line – cell-based, SU-DIPG-XXV, MIPE5.0, CellTiter-Glo, qHTS, dose response (AID 1347065; cut-off not given, nearly all actives have AC50 up to about 26 µM;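 also: cells exposed to compound for 48 hours before ATP readout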); conditions: CellTiter-Glo ATP luminescence
# [6] = JHH-DIPG-1 glioma cell viability, MIPE5.0 library, CellTiter-Glo luminescence, qHTS (AID 1347067; cut-off not given, nearly all actives have AC50 up to about 26 µM;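 also: cells exposed to compound for 48 hours before readout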); conditions: JHH-DIPG-1 glioma viability, CellTiter-Glo ATP luminescence
# [7] = SU-DIPG-XXV glioma cell viability, MIPE5.0 library, qHTS (AID 1347068; cut-off not given, nearly all actives have IC50 up to about 30 µM)
# [8] = liver-stage malaria parasite growth inhibition, primary screen, cell-based, HepG2, luciferase luminescence, HepG2 viability (AID 624349; in the data active = parasite load remaining mostly below about 12%, no sharp cut-off; inactive = mostly above about 10%;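 also: 100% = mean of DMSO negative control wells on the same plate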); conditions: P. berghei liver stage in HepG2, luciferase luminescence, concentration not given here; parasite load remaining: stronger effect = lower value; viability: measured here: HepG2 viability without parasites
smiles,measurement,setting,value
Nc1ccn([C@H]2CS[C@@H](CO)O2)c(=O)n1,outcome,[1],inactive
same,outcome,[2],inactive
same,outcome,[3],inactive
same,outcome,[4],inactive
COc1ccc(CC2SC(=O)NC2=O)cc1C(=O)NCc1ccc(C(F)(F)F)cc1 (stereo unspecified),outcome,[1],inactive
same,outcome,[2],inactive
same,outcome,[3],inactive
same,outcome,[5],inactive
same,outcome,[4],inactive
same,outcome,[6],inactive
same,outcome,[7],inactive
c1nc2nc(Nc3ccc(N4CCOCC4)cc3)nc(NC3CCCCC3)c2[nH]1,parasite load remaining,[8],59.2% (inactive)
same,viability,[8],68.1%
same,AC50,[1],9.35 µM (active)
same,AC50,[2],16.6 µM (active)
same,AC50,[3],14.8 µM (active)
same,AC50,[5],2.09 µM (active)
same,AC50,[4],8.33 µM (active)
same,AC50,[6],5.9 µM (active)
same,outcome,[7],inactive
C[C@H](NCc1ccc2c(c1)nc(NC(=O)c1ccc(-c3cn[nH]c3)s1)n2CCc1ccccc1)C(C)(C)C,AC50,[1],2.96 µM (active)
same,AC50,[2],1.05 µM (active)
same,AC50,[3],1.32 µM (active)
same,AC50,[4],5.26 µM (active)
Cc1ccnc(NS(=O)(=O)c2ccc(NC(=O)Nc3ccc(S(=O)(=O)Nc4nccc(C)n4)cc3)cc2)n1,outcome,[1],inactive
same,AC50,[2],2.64 µM (active)
same,AC50,[3],14.8 µM (active)
same,outcome,[5],inactive
same,outcome,[4],inactive
same,outcome,[6],inactive
same,outcome,[7],inactive

# Source: PubChem BioAssay
